MRP-1 activ: MRP-1 activation. H69AR cells + doxorubicin, viability rescue, CellTiter-Glo. viability increase, % at 10 µM. actives 0.61% (n = 140,000). AID 799;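 active = viability gain under doxorubicin at or above a set limit, the compound median plus 3 SD, cut at about 4.7% in these data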;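 also: MRP-1 overexpressing cells given doxorubicin 25 µM after compound pretreatment; 18-22 h compound pretreatment then 72 h with doxorubicin before readout; 0% = doxorubicin-only wells and 100% = vehicle-treated cells without doxorubicin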
Phagocytosis inh: blocks phagocytosis by macrophages; inhibition, % at 5 µM; actives 0.07% (n = 110,000); J774A.1 macrophage IgG-bead phagocytosis, imaging;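 active = inhibition above the mean of the plate negative controls plus 5 SD, cut at about 13% in these data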;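 also: phagocytic index as fraction of beads internalized from green versus red external bead signal; plate controls were DMSO negative control for no effect and cytochalasin-D positive control for full effect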
FAK blocker: inhibitors of human focal adhesion kinase; biochemical FAK kinase activity assay; inhibition, %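 (tested at 7 µM)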; actives 0.84% (n = 97,000);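 also: 0% = DMSO and 100% = reference compound high control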
Target sequence (Q05397 whole entry, looked up): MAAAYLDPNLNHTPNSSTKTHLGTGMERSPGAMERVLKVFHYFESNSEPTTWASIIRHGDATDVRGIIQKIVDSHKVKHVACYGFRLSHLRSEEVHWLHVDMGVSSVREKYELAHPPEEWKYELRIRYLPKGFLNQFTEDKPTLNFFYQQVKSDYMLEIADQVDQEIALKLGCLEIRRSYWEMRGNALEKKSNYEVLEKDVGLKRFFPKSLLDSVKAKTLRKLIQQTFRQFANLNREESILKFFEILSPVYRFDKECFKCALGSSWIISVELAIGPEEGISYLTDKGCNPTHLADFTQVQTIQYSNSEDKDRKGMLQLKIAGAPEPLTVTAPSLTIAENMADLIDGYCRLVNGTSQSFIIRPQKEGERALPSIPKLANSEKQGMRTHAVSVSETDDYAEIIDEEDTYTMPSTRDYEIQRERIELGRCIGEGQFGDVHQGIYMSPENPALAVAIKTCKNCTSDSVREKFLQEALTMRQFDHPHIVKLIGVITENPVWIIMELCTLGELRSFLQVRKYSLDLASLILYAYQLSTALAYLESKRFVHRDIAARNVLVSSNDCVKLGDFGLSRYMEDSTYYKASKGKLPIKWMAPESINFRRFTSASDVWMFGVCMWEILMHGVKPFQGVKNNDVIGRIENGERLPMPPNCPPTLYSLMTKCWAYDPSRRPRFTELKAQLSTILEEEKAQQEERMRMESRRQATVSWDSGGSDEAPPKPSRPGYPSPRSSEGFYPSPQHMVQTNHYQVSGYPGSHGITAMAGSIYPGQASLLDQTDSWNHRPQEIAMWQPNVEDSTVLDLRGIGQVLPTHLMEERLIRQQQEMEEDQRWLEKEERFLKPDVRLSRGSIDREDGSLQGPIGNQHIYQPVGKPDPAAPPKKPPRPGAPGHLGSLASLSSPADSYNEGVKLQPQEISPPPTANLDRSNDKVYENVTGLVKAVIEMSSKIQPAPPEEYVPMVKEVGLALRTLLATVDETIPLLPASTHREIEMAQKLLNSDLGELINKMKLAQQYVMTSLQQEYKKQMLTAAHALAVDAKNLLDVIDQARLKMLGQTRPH
Mac1 fbg enh: CD11b/CD18-fibrinogen binding enhancement; K562 CD11b/CD18 adhesion to fibrinogen, ATPlite luminescence; activation, % at 10 µM; P05107+P11215; actives 0.07% (n = 93,000);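 active = 10 µM primary screen giving 50% or more activity, confirmed by 40% or more on retest at that dose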
Mac1 fbg inh: CD11b/CD18-fibrinogen binding inhibition; actives 0.54% (n = 93,000); AID 1497; inhibition, % at 10 µM; K562 CD11b/CD18 adhesion to fibrinogen, ATPlite luminescence; Mn2+ added to activate the integrin;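 active = primary inhibition of 50% or more at 10 µM, then 40% or more on retest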
MRP resist rev: reverses drug resistance mediated by MRP. H69AR cells + 2 uM doxorubicin, CellTiter-Glo, 72 h. differential viability (reversal), % at 10 µM. actives 0.04% (n = 85,000);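 active = viability drop by adding the cancer drug above about 55%, with treated viability meeting a 40% cutoff, limit read from the data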;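 also: viability without doxorubicin minus viability with 2 µM doxorubicin for each compound; larger differential means the compound sensitizes cells more to doxorubicin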
FAK inh conf: FAK (human) inhibition confirmed | shares compounds with FAK blocker | FAK kinase biochemical inhibition assay | inhibition, % at 7 µM | actives 28% (n = 750) | AID 794
* marks the source's active call; other numbers are inactive results; / = no result given. Most compounds without a hit are left out; they make up all but 1.5% or so of the library. Rule as the data show it, unless noted: active = inhibition above about 19%; inactive = the rest.

SMILES | MRP-1 activ | Phagocytosis inh | FAK blocker | Mac1 fbg enh | Mac1 fbg inh | MRP resist rev | FAK inh conf
O=C(NNC(=O)c1ccc(SCC2CCCO2)c([N+](=O)[O-])c1)c1ccc(Cl)c([N+](=O)[O-])c1 (centres undefined) | 0 | 2 | 1 | 13 | 1 | -26 | /
Cc1ccc(NC(=O)CN(C)Cc2nc3ccccc3c(=O)[nH]2)c(Br)c1 | -2 | -1 | 1 | -1 | 3 | -2 | /
O=C1N/C(=N\N=C\c2cccs2)SC1Cc1ccc(Cl)cc1Cl (centres undefined) | -5 | -8 | / | 27 | 8 | / | /
CN(C)c1cc2c(c(N(C)C)c1)C(=O)c1ccccc1C2=O | -3 | 4 | 49* | 1 | -12 | / | 24*
O=C(Cn1c2ccccc2c(=O)c2cc([N+](=O)[O-])ccc21)Nc1ccccc1Cl | -3 | 2 | / | 52 | 3 | / | /
O=C(ONc1ccc(N=NC(=O)c2ccccc2O)cc1)c1ccccc1 | -6 | -1 | 80* | 97 | 14 | -3 | 22*
COc1nnc(-c2ccc(N3CCCCC3)c(NC(C)=O)c2)c2ccccc12 | -1 | 1 | 20* | 6 | -6 | 10 | 19*
O=C1C(c2ccncc2)=C(O)c2ccccc21 | -1 | -1 | 15 | 1 | 18 | -8 | /
O=C(O)c1ccccc1OCCOCCOc1ccccc1C(=O)O | -1 | -3 | 38* | 7 | 3 | -8 | 34*
COc1ccccc1-c1nc(C#N)c(N2CCCCCC2)o1 | 2 | 0 | -1 | -2 | 35 | -35 | /
CSc1nc(NCc2ccccc2)c2c3c(sc2n1)CN(C)CC3 | -5 | -1 | 21* | -2 | -10 | / | 6
CCOC(=O)c1ccc(Nc2nc(-c3cccnc3)nc3ccccc23)cc1 | -3 | 9 | 22* | 9 | 6 | / | 10
CC(C)(C)n1nc(-c2ccc(Cl)cc2)c2c(N)ncnc21 | -6 | / | 26* | / | / | / | 12
Cc1ccc(C(=O)N/N=C2/NC(=O)CC(C(=O)Nc3ccccc3)S2)cc1 (centres undefined) | -1 | -7 | / | -1 | 22 | / | /
Cc1ccc(-c2nc3ccccc3s2)cc1NC(=O)c1cc(-n2cnnc2)ccc1Cl | -5 | / | 29* | / | / | / | 7
COc1ccc(-c2oc3ncnc(NCCN4CCOCC4)c3c2-c2ccc(OC)cc2)cc1 | -6 | 0 | 21* | -2 | 2 | 6 | 10
O=C(Cn1nc(-c2cccc([N+](=O)[O-])c2)c2ccccc2c1=O)Nc1cccnc1 | 1 | -1 | 5 | 10 | -8 | -20 | /
CC1=NN(c2ccc(C(=O)OC(C)C)cc2)C(=O)/C1=C\C=C\c1ccco1 | -7 | / | -3 | / | / | -18 | /
CCCNC(=O)c1ccc(-c2nc3ccccc3s2)s1 | -2 | 1 | 3 | -2 | 10 | -17 | /
CCOC(=O)c1ccc(NC(=O)c2cccc(S(=O)(=O)N3CCOCC3)c2)cc1 | -1 | -1 | -9 | -3 | 40 | -3 | /
COC(=O)c1ccccc1S(=O)(=O)Nc1ccc2cn[nH]c2c1 | -1 | -2 | 20* | 1 | -17 | 11 | 15
N#Cc1cnn2c1nc(N1CCOCC1)c1ccccc12 | -4 | 0 | 51* | -2 | -3 | / | 26*
O=C(c1ccc(Cn2cc(Br)cn2)o1)N1N=C(C(F)F)CC1(O)C(F)F (centres undefined) | -1 | 0 | 3 | -1 | 6 | / | /
COc1cc(NS(C)(=O)=O)c(OC)cc1NC(=O)c1cccc(F)c1 | 0 | -1 | 0 | -1 | -18 | 3 | /
CCCN1c2cccc3cccc(c23)S1(=O)=O | -1 | 0 | / | 1 | / | 6 | /
SMILES | MRP-1 activ | Phagocytosis inh | FAK blocker | Mac1 fbg enh | Mac1 fbg inh | MRP resist rev | FAK inh conf
CCOc1ccc2nc(SCC#N)c(C#N)cc2c1 | 5.0* | 0 | 20* | -4 | -18 | -9 | 0
NC(=O)Cn1c(=O)n(C2CCCCC2)c(=O)c2c3c(sc21)CCCCC3 | -3 | -9 | / | 30 | 8 | / | /
COc1ccc([N+](=O)[O-])cc1COc1cc(C)cc2oc(=O)cc(-c3ccccc3)c12 | -4 | -3 | 27* | -1 | 12 | / | 22*
O=[N+]([O-])c1cc(/C=N\Nc2nccs2)ccc1O | 0 | -2 | 91* | 45 | -14 | 6 | 72*
Nc1nnc(CSCc2ccc(Cl)cc2Cl)s1 | 2 | -4 | / | / | / | / | /
N#Cc1nc(-c2ccccc2)oc1NCc1ccco1 | -4 | 0 | 21* | 2 | 4 | 0 | 11
COc1ccc(/C=C2/SC(=S)N(CCC(=O)O)C2=O)cc1 | -4 | / | -1 | / | / | / | /
O=C(NCCOC(=O)c1ccc(Cl)cc1)c1cccnc1 | -1 | -1 | 0 | -4 | -31 | 11 | /
COc1ccccc1OCC(=O)N1CCN(c2ccccc2OC)CC1 | 0 | 0 | / | 0 | 6 | 9 | /
O=C(NNc1ccccc1[N+](=O)[O-])Nc1ccc(Cl)c(Cl)c1 | -4 | -1 | / | / | / | / | /
COc1ccc(-c2oc3ncnc(NCCCN4CCOCC4)c3c2-c2ccc(OC)cc2)cc1 | -8 | -1 | 34* | 17 | -2 | 2 | 9
COC(=O)CN1C(c2ccccc2)=Nc2ccc(Cl)cc2C1c1ccccc1 (centres undefined) | -4 | -2 | 1 | 5 | 21 | / | /
Cc1ccc2sc(-c3ccc(NC(=O)CCN4C(=O)c5ccccc5C4=O)cc3)nc2c1 | -3 | 0 | / | 52 | 5 | / | /
O=C(N/N=C/c1ccncc1)c1cc2c(ccc3ccccc32)o1 | -2 | / | 52* | 1 | 3 | / | 17
Cc1nn(Cc2ccccc2Cl)c(C)c1NC(=O)CCCn1nc([N+](=O)[O-])c(Cl)c1C | 0 | 4 | / | 4 | -9 | / | /
CCOC(=O)C(C(=O)N(C)C)c1ncc(C(F)(F)F)cc1Cl (centres undefined) | 1 | / | 78* | / | / | / | -3
CC(C)(CS(=O)(=O)[O-])NC(=O)CC[N+](C)(C)CCO | -1 | -1 | 28* | 2 | -1 | -5 | 6
CCCCn1c(NC(=O)c2ccccc2Cl)c(C#N)c2nc3ccccc3nc21 | -6 | 7 | 28* | -9 | 106* | -20 | -1
COc1ccc(COc2ccsc2C(=O)Nc2ccc(Cl)c(Cl)c2)cc1 | -2 | / | 25* | / | / | / | 7
COc1ccc(N2Cc3cccc(C(=O)N4CCN(C(=O)c5ccco5)CC4)c3C2=O)cc1 | -3 | 1 | 49* | 24 | -10 | 7 | 2
Cc1ccc2cc3cc(C(=O)NCc4ccco4)oc3nc2c1 | -2 | / | 21* | / | / | 11 | 5
COc1ccccc1N1CCN(S(=O)(=O)c2cnc[nH]2)CC1 | 0 | 0 | -3 | -4 | -2 | -9 | /
COc1ccc(-c2cc3ccccc3oc2=O)cc1NC(=O)c1ccc(Br)o1 | -2 | 0 | 65* | 17 | -18 | -14 | 59*
Cc1cccc(-n2c(C)cc(/C=C3\C(=N)N4N=C(CC(C)C)SC4=NC3=O)c2C)c1 | 0 | / | / | / | / | / | /
O=C(Cc1ccc(F)cc1)c1ccc(O)cc1O | 0 | 0 | 1 | -2 | 8 | 14 | /
